# In the supplement of paper PMC9023506:
# Where a name gives a salt, the structure may show the parent alone.
# Test system: Danio rerio larvae (5 dpf)
# Test: optomotor response to red moving lines, difference vs DMSO (percentage points (treated minus DMSO)); higher = more of the behaviour than the DMSO vehicle control
# Conditions: 10 µM; exposure time: 3 h pre-incubation + 3 h imaging
# Method: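 5-dpf wild-type zebrafish larvae were imaged in 96-well plates. They were treated with 190 Tocris FDA-approved drugs at 10 µM (1 µl/ml DMSO) for 3 h before and 3 h during imaging at 28.5 °C, 48 larvae per drug. Automated image analysis gave % time moving and optomotor responses. Values are drug group mean minus DMSO vehicle mean (n=844), in percentage points, for 10 behaviours.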
row,SMILES,optomotor response to red moving lines
1,COc1ccc([C@@H]2Sc3ccccc3N(CCN(C)C)C(=O)[C@@H]2OC(C)=O)cc1 [Diltiazem hydrochloride],-1.99
2,COc1cc([C@@H]2c3cc4c(cc3[C@@H](O[C@@H]3O[C@@H]5CO[C@@H](C)O[C@H]5[C@H](O)[C@H]3O)[C@H]3COC(=O)[C@H]23)OCO4)cc(OC)c1O [Etoposide],2.25
3,Cc1ccsc1C(=CCCN1CCC[C@@H](C(=O)O)C1)c1sccc1C [Tiagabine hydrochloride],20.4
4,C[C@H]1C[C@@H]2[C@H]([C@@H](O)C[C@@]3(C)[C@H]2CC[C@]3(O)C(=O)CO)[C@@]2(C)C=CC(=O)C=C12 [Methylprednisolone],-1.93
5,COC(c1ccccc1)(c1ccccc1)[C@H](Oc1nc(C)cc(C)n1)C(=O)O [Ambrisentan],-4.02
6,O=C(NCC1CCCCN1)c1cc(OCC(F)(F)F)ccc1OCC(F)(F)F (stereo not given) [Flecainide acetate],-9.35
7,CN[C@H]1CC[C@@H](c2ccc(Cl)c(Cl)c2)c2ccccc21 [Sertraline hydrochloride],21.6
8,CCOC(=O)[C@H](CCc1ccccc1)N[C@@H](C)C(=O)N1[C@H](C(=O)O)C[C@@H]2CCC[C@@H]21 [Ramipril],-1.65
9,O=C(O)C[C@H](O)C[C@H](O)/C=C/c1c(C2CC2)nc2ccccc2c1-c1ccc(F)cc1 [Pitavastatin calcium],3.56
10,CC(C)c1nc(CN(C)C(=O)N[C@H](C(=O)N[C@@H](Cc2ccccc2)C[C@H](O)[C@H](Cc2ccccc2)NC(=O)OCc2cncs2)C(C)C)cs1 [Ritonavir],-2.77
11,CNCc1ccc(-c2[nH]c3cc(F)cc4c3c2CCNC4=O)cc1 [Rucaparib camsylate],2.5
12,CCOC(=O)c1ncn2c1CN(C)C(=O)c1cc(F)ccc1-2 [Flumazenil],-7.04
13,Cc1cc2c(s1)Nc1ccccc1N=C2N1CCN(C)CC1 [Olanzapine],4.76
14,Clc1ccccc1C(c1ccccc1)(c1ccccc1)n1ccnc1 [Clotrimazole],26.3
15,Cc1ccccc1C(=O)Nc1ccc(C(=O)N2CCCC(O)c3cc(Cl)ccc32)c(C)c1 (stereo not given) [Tolvaptan],-7.01
16,OC(c1cc(C(F)(F)F)nc2c(C(F)(F)F)cccc12)C1CCCCN1 (stereo not given) [Mefloquine hydrochloride],8.36
17,CC(c1cc2ccccc2s1)N(O)C(N)=O (stereo not given) [Zileuton],-7.52
18,COc1c(C)c2c(c(O)c1C/C=C(\C)CCC(=O)OCCN1CCOCC1)C(=O)OC2 [Mycophenolate mofetil],12.2
19,COc1cc2ncnc(Nc3ccc(F)c(Cl)c3)c2cc1OCCCN1CCOCC1 [Iressa],1.01
20,Clc1ccc(COC(Cn2ccnc2)c2ccc(Cl)cc2Cl)c(Cl)c1 (stereo not given) [Miconazole nitrate],-8.36

row,SMILES,optomotor response to red moving lines
1,CC(C)c1ccc2oc3nc(N)c(C(=O)O)cc3c(=O)c2c1 [Amlexanox],-3.59
2,CN(C)CCc1c[nH]c2ccc(Cn3cncn3)cc12 [Rizatriptan benzoate],14.6
3,CN1CCC[C@@H]1Cc1c[nH]c2ccc(CCS(=O)(=O)c3ccccc3)cc12 [Eletriptan hydrobromide],4.39
4,Nc1cccc2c1CN(C1CCC(=O)NC1=O)C2=O (stereo not given) [Lenalidomide],6.24
5,OCCOCCN1CCN(C2=Nc3ccccc3Sc3ccccc32)CC1 [Quetiapine hemifumarate],6.92
6,C[C@@H](O[C@H]1OCCN(Cc2n[nH]c(=O)[nH]2)[C@H]1c1ccc(F)cc1)c1cc(C(F)(F)F)cc(C(F)(F)F)c1 [Aprepitant],-4.19
7,CC/C(=C(\c1ccccc1)c1ccc(OCCN(C)C)cc1)c1ccccc1 [Tamoxifen citrate],-11
8,C=C1[C@H](CO)[C@@H](O)C[C@@H]1n1cnc2c(=O)[nH]c(N)nc21 [Entecavir],1.68
9,CC(C)OC(=O)C(C)(C)Oc1ccc(C(=O)c2ccc(Cl)cc2)cc1 [Fenofibrate],16.3
10,CC(=O)S[C@@H]1CC2=CC(=O)CC[C@]2(C)[C@H]2CC[C@@]3(C)[C@@H](CC[C@@]34CCC(=O)O4)[C@H]12 [Spironolactone],11.7
11,NS(=O)(=O)c1cc2c(cc1Cl)NC(C1CC3C=CC1C3)NS2(=O)=O (stereo not given) [Cyclothiazide],-6.66
12,CC1(C)O[C@@H]2[C@@H](CO[C@@]3(COS(N)(=O)=O)OC(C)(C)O[C@@H]23)O1 [Topiramate],-0.793
13,CN(C)CC/C=C1/c2ccccc2COc2ccc(CC(=O)O)cc21 [Olopatadine hydrochloride],19
14,Cc1ccc(-c2cc(C(F)(F)F)nn2-c2ccc(S(N)(=O)=O)cc2)cc1 [Celecoxib],-3.89
15,Cn1cnc([N+](=O)[O-])c1Sc1ncnc2[nH]cnc12 [Azathioprine],3.86
16,COC(=O)C1=C(C)NC(C)=C(C(=O)OC(C)C)C1c1cccc2nonc12 (stereo not given) [Isradipine],-7.63
17,CC(C)[C@H]1CC[C@H](C(=O)N[C@H](Cc2ccccc2)C(=O)O)CC1 [Nateglinide],12.8
18,CCOC(=O)[C@H](CCc1ccccc1)N[C@H]1CCc2ccccc2N(CC(=O)O)C1=O [Benazepril hydrochloride],13
19,Cc1ccc(N(CC2=NCCN2)c2cccc(O)c2)cc1 [Phentolamine Mesylate],14.5
20,CCOc1nc2cccc(C(=O)O)c2n1Cc1ccc(-c2ccccc2-c2noc(=O)[nH]2)cc1 [Azilsartan],-3.43
